Source: PubChem BioAssay (NCI)
The panel holds about 83,000 compounds, 20% with a hit somewhere; the sample as a whole holds those more often.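 Each cell line was grown in a 96-well plate and treated with one concentration of compound for 48 hours. Values below 10 were considered active.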 The source made the active and inactive calls.

What follows are compounds tested on MDA-MB-435 melanoma (assay: NCI-60 one-dose screen, 48 h (100 = growth as untreated, 0 = no growth, -100 = all killed)). Settings: 10 µM unless noted.
Experimental: Growth inhibition of the MDA-MB-435 human Melanoma tumor cell line is measured as a screen for anti-cancer activity. Cells are grown in 96 well plates and exposed to the test compound for 48 hours. Compounds are tested at a single concentration, which is 10^-5 M for most compounds. The reported endpoint is percent growth (GI% or GIPRCNT), where numbers from 0 - 100% represent growth inhibition, and numbers from -100% - 0 represent cell death. For example, a value of 40 represents 60% growth inhibition. A value of 0 means no net growth occurred over the course of the experiment. A value of -40 indicates 40% of cells at the beginning of the experiment died by the end of the experiment. A value of -100 means all cells are dead at the end of the experiment.
NCI-60 Human Tumor Cell Lines Screen was performed using the standard one-dose NCI protocol, which is described in more detail at https://dtp.cancer.gov/discovery_development/nci-60/default.htm.
Compounds with GIPRCNT values below 10 were considered active. Activity score was based on GIPRCNT using the following formula: […]
Score is 0 for GIPRCNT values of 100 or above, 50 for GIPRCNT values of 0, and 100 for GIPRCNT values of -100.

Q: Which growth does the source give for COc1ccc2c(c1)NC1=C(C(=O)OC1)C2c1cc(OC)c2c(c1)OCO2 (stereo not given) here?
A: -14.7% (active)

Q: Which growth does the source give for CCOC(=O)/C(C#N)=C1/C(=O)Nc2ccccc21 here?
A: 119% (inactive)

Q: Which growth does the source give for O=C1/C(=C/c2ccccc2)Oc2ccc(O)c(I)c21 here?
A: 103% (inactive)

Q: Which growth does the source give for C=COC(=O)CCCCCCCCC here?
A: 106% (inactive)

Q: Which growth does the source give for C=C[C@@H]1C[C@@H]2Cc3cc(Cl)ccc3N1O2 here?
A: 92.5% (inactive)

Q: With C=CCSc1n[nH]c(-c2cccs2)n1 as the compound, how does the growth read?
A: 106% (inactive)

Q: Clc1cccc(-c2cc(-c3ccc4c(c3)OCCO4)[nH]n2)c1 was tested. Which growth did it give?
A: -37.5% [25 µM] (active)

Q: With O=C(Nc1ccncc1)C(=O)c1cn(S(=O)(=O)c2ccccc2F)c2ccccc12 as the compound, how does the growth read?
A: 3.81% (active)

Q: With CN(C)CCCN(c1nc(C(Cl)(Cl)Cl)ns1)c1nc(C(Cl)(Cl)Cl)ns1 as the compound, how does the growth read?
A: 39.5% (inactive)

Q: Which growth does the source give for COc1ccc(-c2ccc(C)n2-c2ccc(-c3nc4ccccc4s3)cc2)cc1 here?
A: 89.6% (inactive)

Q: How did the growth turn out when Clc1ccccc1-c1nc2ccccc2[nH]1 was run?
A: 103% (inactive)

Q: O=S(=O)(NCCNc1nccc(-c2c(-c3cccc(O)c3)nc3sccn23)n1)c1ccc(F)cc1 was tested. Which growth did it give?
A: 29.4% (inactive)

Q: For CCOC(=O)CN1/C(=N/c2sc3c(c2C(=O)OCC)CCN(C(=O)OCC)C3)SC(=O)/C1=C\C(=O)OC, which growth is on record?
A: 99.7% (inactive)

Q: How did the growth turn out when COc1cc(-c2nc(-c3nc4ccc(Cl)cc4[nH]3)cc3c2[nH]c2ccccc23)cc(OC)c1OC was run?
A: 75.5% (inactive)

Q: How did the growth turn out when COc1ccc2[nH]c(=O)c3c4ccccc4cn3c2c1 was run?
A: -23.3% (active)

Q: For Nc1cccc(-c2nc3sccn3c2-c2ccnc(NCCNS(=O)(=O)c3ccc(C(F)(F)F)cc3)n2)c1, which growth is on record?
A: 27% (inactive)

Q: Cc1c(C(=O)/C=C/c2csc3ccccc23)[n+](=O)c2ccccc2n1[O-] was tested. Which growth did it give?
A: 67.7% (inactive)

Q: How did the growth turn out when O=C(Nc1cccc(-n2cc(-c3ccncc3)c(-c3ccc(Cl)c(O)c3)n2)c1)c1ccccc1 was run?
A: 56.2% (inactive)

Q: With CCCCCCCCCCCCCCCCNC(=O)OC(C)C as the compound, how does the growth read?
A: 68.5% (inactive)

Q: How did the growth turn out when COc1cc(NC(N)=NCCC(C)(C)c2ccc(C(F)(F)F)cc2)ncc1C#N was run?
A: 17% (inactive)

Q: Which growth does the source give for Cn1c(=O)c2[nH]c(C3CC=CCC3)nc2n(C)c1=O (stereo not given) here?
A: 106% (inactive)

Q: How did the growth turn out when CC(=O)Nc1ccc(/C=C/C(=O)c2ccccc2)cc1 was run?
A: 114% (inactive)

Q: With COc1ccc(CNCCCN2C(=O)c3ccc4c5c(ccc(c35)C2=O)C(=O)N(CCCNCCCCNCCCN)C4=O)c(OC)c1OC as the compound, how does the growth read?
A: -39.1% (active)

Q: With CC[N+](CC)=c1cc2oc3cc(N(C)C)ccc3nc-2cc1C as the compound, how does the growth read?
A: 50.8% (inactive)

Q: For COc1ccc(Nc2nn3c(-c4ccccc4)cc(-c4ccccc4)nc3c2C(N)=O)c(OC)c1, which growth is on record?
A: 57.5% (inactive)

Q: How did the growth turn out when CC(C)(C)n1cc(-c2ccnc(NCCCNS(=O)(=O)c3ccccc3)c2)c(-c2cccc(O)c2)n1 was run?
A: 54.8% (inactive)

Q: With O=Nc1c(-c2cccc([N+](=O)[O-])c2)nc2ncccn12 as the compound, how does the growth read?
A: 99.2% (inactive)

Q: With CC(=O)OC[C@]12CC[C@H]3[C@@H](C[C@H]4O[C@]45CC=CC(=O)[C@]35C)[C@]1(O)CC[C@@]2(O)[C@@](C)(O)C1CC(C)=C(C)C(=O)O1 (stereo not given in full) as the compound, how does the growth read?
A: -77.4% (active)

Q: Which growth does the source give for COc1ccc(-c2cc3c(OC)c(OC)c(OC)cc3oc2=O)cc1 here?
A: -17.1% (active)

Q: With O=C1c2ccccc2-c2ccccc2C1(Cl)Cl as the compound, how does the growth read?
A: -90.1% (active)

Q: How did the growth turn out when Fc1ccc(Nc2ncnc3ccc(-c4cnc5[nH]ccc5c4)cc23)cc1Cl was run?
A: 51.8% (inactive)

Q: With CCCCCCCC/C=C/CCCCCCCC1=NC(C)(C)CN1C(C)(C)CO as the compound, how does the growth read?
A: -18.9% (active)

Q: O=C(Nc1ccc(NCCN2CCOCC2)nc1)c1ccc([N+](=O)[O-])cc1 was tested. Which growth did it give?
A: 97.8% (inactive)

Q: How did the growth turn out when COc1ccncc1S(=O)(=O)NC(=O)Nc1ccc(Cl)c(Cl)c1 was run?
A: 100% (inactive)

Q: With Cc1cc(C2(c3cc(C)c(O)cc3C)OS(=O)(=O)c3ccccc32)c(C)cc1O as the compound, how does the growth read?
A: 116% (inactive)

Q: For COc1cc(C(=O)/C=C/c2ccc3nc(-c4cc(F)cc(F)c4)sc3c2)cc(OC)c1OC, which growth is on record?
A: 106% (inactive)

Q: For NC(=O)c1c(NC(=S)Nc2ccc(OC(F)(F)F)cc2)sc2c1CCC1(C2)OCCO1, which growth is on record?
A: 81.6% (inactive)

Q: COc1ccc(Nc2nc(N)nc3c2CCN(Cc2ccc(OC)cc2OC)C3=O)cc1 was tested. Which growth did it give?
A: 79.2% (inactive)

Q: CCC(C)/C(=C\C#N)NCCCN/C(=C/C#N)C(C)CC (stereo not given) was tested. Which growth did it give?
A: 105% (inactive)

Q: Which growth does the source give for O=C(/C=C\c1cccc([N+](=O)[O-])c1)/C=C/c1cccc([N+](=O)[O-])c1 here?
A: 36.7% (inactive)
